Results from PubChem BioAssay AID488969 (Vanderbilt High Throughput Screening Facility, 2010).
The full ranking holds about 110,000 compounds; the median of “z-score” is about -0.1, and the highest 2% start at about 2. What follows is part of a selection rich in the highest values, with near analogues and random picks from the rest. The source made the active and inactive calls.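 How the source made its calls: active means z-score in the third read window above 3 or below -3; inactive means the rest.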

Each compound was assayed against Metabotropic glutamate receptor 8 (Rattus norvegicus) (UniProt P70579) (assay: rat mGluR8 modulators via GIRK flux, primary screen, cell-based, thallium flux, HTS (AID 488969)). Conditions: HEK293 rat mGluR8, GIRK (G protein-gated inwardly rectifying potassium channel) thallium flux, FluoZin2; at 10 µM; stronger effect = higher value; submaximal glutamate (EC20) added with thallium.
Sequence of Metabotropic glutamate receptor 8 (Rattus norvegicus) (P70579 whole entry, looked up): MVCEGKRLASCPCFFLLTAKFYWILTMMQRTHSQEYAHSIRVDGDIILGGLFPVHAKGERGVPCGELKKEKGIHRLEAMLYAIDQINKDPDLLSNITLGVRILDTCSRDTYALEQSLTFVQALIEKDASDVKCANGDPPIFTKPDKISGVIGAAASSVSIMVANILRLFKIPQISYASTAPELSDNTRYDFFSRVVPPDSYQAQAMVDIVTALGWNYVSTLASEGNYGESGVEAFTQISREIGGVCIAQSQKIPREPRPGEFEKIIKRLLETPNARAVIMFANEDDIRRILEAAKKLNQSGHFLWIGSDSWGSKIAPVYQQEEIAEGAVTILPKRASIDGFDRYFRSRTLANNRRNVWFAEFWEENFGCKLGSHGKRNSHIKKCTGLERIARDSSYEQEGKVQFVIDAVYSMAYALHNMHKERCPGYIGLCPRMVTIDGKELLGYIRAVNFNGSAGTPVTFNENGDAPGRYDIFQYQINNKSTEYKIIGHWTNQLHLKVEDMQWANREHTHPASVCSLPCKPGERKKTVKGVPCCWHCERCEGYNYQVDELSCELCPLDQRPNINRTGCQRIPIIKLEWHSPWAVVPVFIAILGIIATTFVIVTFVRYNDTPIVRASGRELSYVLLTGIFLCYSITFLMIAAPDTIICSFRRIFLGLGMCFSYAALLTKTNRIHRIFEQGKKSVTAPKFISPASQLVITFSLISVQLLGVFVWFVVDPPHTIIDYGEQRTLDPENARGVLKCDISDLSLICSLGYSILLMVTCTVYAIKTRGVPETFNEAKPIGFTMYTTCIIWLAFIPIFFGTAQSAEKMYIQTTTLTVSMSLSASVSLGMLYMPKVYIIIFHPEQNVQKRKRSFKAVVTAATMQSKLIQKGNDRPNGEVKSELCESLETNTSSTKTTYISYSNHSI

First: COc1ccccc1C(OC(=O)c1ccco1)C(=O)NC(C)(C)C (centres undefined)
Second: COc1ccccc1OC1=NS(=O)(=O)c2ccccc21
The z-score of the first is lower: -0.346 for the first, -0.276 for the second.

First: O=[N+]([O-])c1ccc(-c2nnc(CSc3nc(-c4ccccc4)nc4ccc(F)cc34)o2)cc1
Second: O=c1c2ccccc2nc(SCc2nnc(-c3ccccc3)o2)n1-c1ccc(F)cc1F
The z-score of the first is higher: 0.0904 for the first, -0.56 for the second.

Compared with COc1cc2c(cc1OC)C(COc1ccc3c(C)cc(=O)oc3c1)N(C(=O)c1ccco1)CC2 (centres undefined), COc1ccc(OC)c(C2C(C(=O)O)c3ccccc3C(=O)N2C)c1 (centres undefined) is higher in z-score: 0.044 for the first, 0.356 for the second.

Compared with Cc1csc(SCC(=O)N2CCN(S(=O)(=O)c3ccc(Cl)cc3)CC2)n1, CCOC(=O)N1CCN(C(=O)c2ccc(CNS(=O)(=O)c3ccc(C)cc3)cc2)CC1 is lower in z-score: 0.756 for the first, -0.952 for the second.

Going from COC(=O)c1cc(-c2cccc(OC)c2)on1 to COCCNC(=O)c1cc(-c2cccc(OC)c2)on1, the z-score rises from -1.1 to -0.215.

First: CCOC(=O)c1c(C(F)(F)F)nc2ncccn12
Second: COC(=O)CSc1nc2ccccc2o1
The z-score of the first is higher: -0.534 for the first, -0.541 for the second.

Going from O=C(c1cnn2c(C(F)(F)F)cc(-c3ccc4c(c3)OCO4)nc12)N1CCCC1 to COc1ccc(-c2nc3ccccn3c2NCc2ccc3c(c2)OCO3)cc1, the z-score falls from -0.369 to -1.02.

Compared with O=C(CCCc1c[nH]c2ccccc12)N1CCN(c2ccc(N3CCOCC3)nn2)CC1, c1ccc(N2CCN(c3c4c(nc5ncnn35)CCC4)CC2)cc1 is higher in z-score: -0.501 for the first, -0.139 for the second.

Compared with O=C(Nc1ccc2nc3n(c(=O)c2c1)CCCC3)c1ccccc1[N+](=O)[O-], CN(C)c1cccc(C(=O)Nc2ccc3nc4n(c(=O)c3c2)CCCCC4)c1 is higher in z-score: -0.424 for the first, -0.303 for the second.

First: CC(C)(C)c1cc(NC(=O)COC(=O)c2ccc3c(=O)n4c(nc3c2)CCC4)n(-c2ccccc2)n1
Second: O=C(COC(=O)c1ccc2c(=O)n3c(nc2c1)CCC3)Nc1ccccc1F
The z-score of the first is higher: -0.264 for the first, -0.441 for the second.

Compared with Cc1cccc(NC(=O)COC(=O)c2ccc3c(=O)n4c(nc3c2)CCC4)c1, CCOC(=O)c1ccc(NC(=O)c2ccccc2[N+](=O)[O-])cc1 is lower in z-score: 2.19 for the first, -0.169 for the second.

First: CC(C)(C)n1nc2c(c1NC(=O)c1ccccc1F)CS(=O)C2 (centres undefined)
Second: C/C(Cc1ccccc1)=N\NC(=O)c1ccc(F)cc1
The z-score of the first is lower: -0.492 for the first, 0.49 for the second.

First: Cc1cc(C(=O)N2CCN(C(c3ccccc3)c3ccccc3)CC2)no1
Second: O=C(CSc1cn(Cc2ccccc2)c2ccccc12)Nc1nccs1
The z-score of the first is higher: -0.079 for the first, -0.121 for the second.

Compared with CCCn1nc(-c2ccccc2)c2nc3ccccc3nc21, CCCCn1nc(-c2ccccc2)c2nc3ccccc3nc21 is lower in z-score: 0.0864 for the first, -0.013 for the second.

First: CCCn1cc(SCC(=O)NCC2CCCO2)c2ccccc21 (centres undefined)
Second: C=CCn1c(N)c(C(=O)NCC2CCCO2)sc1=S (centres undefined)
The z-score of the first is lower: 0.0527 for the first, 0.129 for the second.

Going from N#Cc1c(/N=C/c2cc3ccccc3s2)sc2c1CCC2 to Cc1ccc(/C=N/c2sc3c(c2C#N)CCCCC3)o1, the z-score falls from -0.0332 to -0.0448.

First: CCOC(=O)c1sc(/N=C/c2c(C)[nH]n(-c3ccccc3)c2=O)c(C#N)c1C
Second: COc1cc(SC#N)ccc1N=Cc1c(C)[nH]n(-c2cccc3ccccc23)c1=O
The z-score of the first is higher: -0.156 for the first, -0.32 for the second.

Compared with Cc1nonc1OCC(C)(COc1nonc1C)NC(=O)c1ccc(Cl)cc1, CCCOc1ccc(OCC(=O)c2[nH]c(C)c(C(C)=O)c2C)cc1 is higher in z-score: -0.0555 for the first, 0.149 for the second.

Compared with COc1ccccc1CNC(=O)/C=C/c1cc2c(cc1Br)OCO2, O=C(CSCc1ccccc1Br)N/N=C/c1ccc2c(c1)OCO2 is lower in z-score: -0.0108 for the first, -0.0558 for the second.

First: CC(=O)c1c(C)[nH]c(C(=O)COc2ccc(C#N)cc2)c1C
Second: CC(C)(C)NCCOc1ccc(Br)cc1
The z-score of the first is higher: -0.0197 for the first, -0.0295 for the second.

First: O=C1CN(Cc2ccccc2)C(=NCc2ccco2)S1
Second: O=C(CS(=O)(=O)Cc1ccccc1)Nc1ccc(S(=O)(=O)N2CCOCC2)cc1
The z-score of the first is lower: -0.501 for the first, -0.109 for the second.

First: Cc1cccc(NC(=S)NCC23C=CC(O2)C2C(=O)N(c4ccc(Cl)cc4)C(=O)C23)c1 (centres undefined)
Second: CC(=O)NC(=S)Nc1ccc(-c2nc3ccc(C)cc3s2)cc1
The z-score of the first is lower: -0.343 for the first, 0.23 for the second.

Going from OCCNCCCCOc1ccc(F)cc1 to CC(C)(C)NCCCCOc1ccc(F)cc1, the z-score rises from 0.17 to 2.98.

Going from CCOC(=O)N1CCN(c2cc(=O)n(C3CCCCC3)c(=O)[nH]2)CC1 to CCCC(=O)Nc1nc2ccc(S(=O)(=O)N3CCCCC3)cc2s1, the z-score falls from 0.0254 to -0.273.

Compared with CCOc1ccc(OCC)c(-c2c(=O)n(OCc3ccccc3Br)c3ccccc3[n+]2[O-])c1, COc1ccc(C(=O)NN=C(Cc2ccccc2)Cc2ccccc2)cc1OC is lower in z-score: 1.8 for the first, -0.165 for the second.

Going from COc1cccc(CC(NC(C)=O)C(=O)NC2CCN(c3c4c(nc5ncnn35)CCC4)CC2)c1 (centres undefined) to Cc1ccc(CNC(=O)C(Cc2ccccc2)NS(=O)(=O)c2ccc3c(c2)CCC(=O)N3)cc1 (centres undefined), the z-score falls from 0.172 to 0.0976.

Going from COc1ccc2cc(S(=O)(=O)NCCCN3CCOCC3)ccc2c1 to CCc1ccccc1NC(=O)C(C#N)Cc1cccnc1 (centres undefined), the z-score rises from -0.0146 to 0.345.

Compared with Cc1ccccc1NC(=O)C(C#N)Cc1cccnc1 (centres undefined), Cc1ccccc1NC(=O)/C(C#N)=C\c1cccnc1 is lower in z-score: 2.26 for the first, -0.183 for the second.

First: Cc1ccc(CO/N=C\Cc2snc(Sc3ncc(C(F)(F)F)cc3Cl)c2C#N)cc1
Second: O=C(Nc1nc(-c2cc(Cl)sc2Cl)cs1)c1ccc(Br)s1
The z-score of the first is lower: 0.0198 for the first, 0.0927 for the second.

O=C(Nc1nc(-c2ccccn2)cs1)C1CC1 showed a z-score of 0.0299.

With Fc1ccc2nc(-c3ccccc3)nc(SCc3nnc(-c4ccccc4)o3)c2c1 the z-score was 14.3 (active).
In the case of COc1cccc(-c2cc(C(=O)NC3CCCC3)no2)c1, the z-score is reported as 5.04 (active).
With Cc1ccccc1C(=O)Nc1ccc2nc3n(c(=O)c2c1)CCC3 the z-score was 3.87 (active).
For CCCCCn1nc(-c2ccccc2)c2nc3ccccc3nc21, the z-score was 14.9 (active).
For Cc1[nH]n(-c2ccc(F)cc2)c(=O)c1/C=N/c1sc2c(c1C#N)CCCC2, the z-score was 13 (active).
With Cc1[nH]n(-c2cccc3ccccc23)c(=O)c1/C=N/c1sc2c(c1C#N)CCC2 the z-score was 8.05 (active).
In the case of CC(=O)c1c(C)[nH]c(C(=O)COc2cc(C)cc(C)c2)c1C, the z-score is reported as 4 (active).
COc1cccc(N2CCN(c3c4c(nc5ncnn35)CCC4)CC2)c1 was tested, and the z-score was 5.19 (active).
With O=C(NN=C(Cc1ccccc1)Cc1ccccc1)c1ccc(F)cc1 the z-score was 4.71 (active).
For O=C(Nc1nc(-c2ccccn2)cs1)c1ccc(Br)s1, the z-score was 12.3 (active).
